Records with an inconclusive call do not appear. Active and inactive are the calls of the source. Calls come from the whole dose curve; as a rule, active = well fitted inhibition curve with a large enough effect in the signal ratio in the repeat runs (not every such curve was filed as active); inconclusive = weak or mixed curves, or effect the other way; inactive = no such curve, though single readings can be large or run the other way; the % refers to the signal ratio.

The target of the test is Bile acid receptor (Homo sapiens) (UniProt Q96RI1). The test can be described thus: qHTS assay to identify small molecule antagonists of the farnesoid-X-receptor (FXR) signaling pathway (AID 743217). The following applies: HEK293T FXR-UAS-bla, beta-lactamase ratio, CDCA-stimulated, 16 h; series mostly up to 62.6 µM. In outline: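 Antagonist mode against 50 uM (final) chenodeoxycholic acid stimulation in FXR-bla HEK 293T cells, 16 h at 37 °C. Inhibition detected as reduced beta-lactamase activity via LiveBLAzer B/G FRET fluorescence after 2 h at room temperature.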
Chain of Bile acid receptor (Homo sapiens) (Q96RI1 whole entry, looked up): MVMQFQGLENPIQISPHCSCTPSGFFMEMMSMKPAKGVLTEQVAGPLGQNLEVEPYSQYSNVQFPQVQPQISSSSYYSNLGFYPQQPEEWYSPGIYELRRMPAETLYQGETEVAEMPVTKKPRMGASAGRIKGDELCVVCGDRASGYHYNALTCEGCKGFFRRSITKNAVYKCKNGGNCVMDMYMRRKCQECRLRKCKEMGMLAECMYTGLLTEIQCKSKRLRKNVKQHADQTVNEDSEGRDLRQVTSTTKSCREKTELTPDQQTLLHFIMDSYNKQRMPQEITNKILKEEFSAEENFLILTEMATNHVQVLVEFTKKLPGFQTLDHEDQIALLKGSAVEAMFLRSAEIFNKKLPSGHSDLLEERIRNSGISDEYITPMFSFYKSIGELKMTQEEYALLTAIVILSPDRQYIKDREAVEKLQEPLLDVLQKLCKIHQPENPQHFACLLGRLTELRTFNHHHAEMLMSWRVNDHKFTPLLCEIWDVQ
A general note: qHTS replaces the single test concentration by a dilution series.
Consider `CC(C)COC(=O)C(C)C`, for which the outcome was inactive.
To `O=C(O)c1cccc(C(=O)O)n1` belongs “inactive”; to `OCCN1C[C@H](O)[C@@H](O)[C@H](O)[C@H]1CO`, “inactive”.
As for `COc1cccc(OC)c1`, the entry is “inactive”.
To `CCOC(=O)Cn1c(=O)sc2cccc(Cl)c21` belongs “inactive”.
Turning to `O=C(O)C(O)[C@H](O)[C@@H](O)[C@H](O)[C@H](O)CO` (some centres not stated), the outcome was inactive.
As for `NS(=O)(=O)c1cc(C2(O)NC(=O)c3ccccc32)ccc1Cl` (configuration not stated), the entry is “inactive”; as for `N#CC1(O)CCCCC1`, “inactive”.
`O=C1CC2(CCCC2)CC(=O)N1`: the result was inactive.
To `O=C(O)CCNC(=O)c1ccc(N=Nc2ccc(O)c(C(=O)O)c2)cc1` belongs “inactive”; to `N#CCc1ccccc1[N+](=O)[O-]`, “inactive”; to `NC(=O)c1c(Cl)cccc1Cl`, “inactive”.
As for `C=CCSCC1Nc2cc(Cl)c(S(N)(=O)=O)cc2S(=O)(=O)N1` (configuration not stated), the entry is “inactive”; as for `Cc1ccc(Nc2ccc(O)c3c2C(=O)c2ccccc2C3=O)cc1`, “inactive”.
As for `C(=C(c1ccccc1)c1ccccc1)c1ccccc1`, the entry is “inactive”; as for `CC(C)CCOC(=O)CC(C)C`, “inactive”; as for `COc1ccc(COC=O)cc1`, “inactive”.

The values above are taken from PubChem BioAssay (Tox21).
